# Sampled rows, rich in hits. Any-hit rate of the full collection: about 2%.
# DAGLB inhibitor = DAGLB lipase inhibitors, primary screen, biochemical, fluorescence, HTS. HEK293T DAGLB membrane lysate, EnzChek fluorogenic substrate. inhibition, % at 5.17 µM. 0.059% of 340,000 active; in the data active means inhibition above about 34%
# NadD inh = inhibitors of S. aureus NadD, primary screen, biochemical, colorimetric, uHTS | AID 602399, 2012 | inhibition, % at 20 µM | Nicotinate-nucleotide adenylyltransferase NadD (Staphylococcus aureus N315) | purified NadD enzyme, colorimetric absorbance read-out | 0.78% of 360,000 active; in the data active means inhibition above about 26%
# HGIII-sPLA2 inh = human group III sPLA2 inhibitors, primary screen, biochemical, QFRET, BODIPY PC-A2 liposome substrate; QFRET BODIPY PC-A2 liposome hydrolysis, fluorescence; inhibition, % at 12.2 µM; 0.56% of 370,000 active; AID 743126, 2013;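 active means inhibition above mean plus 3 SD of compounds lying within the high and low control bounds, cut at about 19% in these data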
# Target sequence (Q9NZ20 whole entry, looked up): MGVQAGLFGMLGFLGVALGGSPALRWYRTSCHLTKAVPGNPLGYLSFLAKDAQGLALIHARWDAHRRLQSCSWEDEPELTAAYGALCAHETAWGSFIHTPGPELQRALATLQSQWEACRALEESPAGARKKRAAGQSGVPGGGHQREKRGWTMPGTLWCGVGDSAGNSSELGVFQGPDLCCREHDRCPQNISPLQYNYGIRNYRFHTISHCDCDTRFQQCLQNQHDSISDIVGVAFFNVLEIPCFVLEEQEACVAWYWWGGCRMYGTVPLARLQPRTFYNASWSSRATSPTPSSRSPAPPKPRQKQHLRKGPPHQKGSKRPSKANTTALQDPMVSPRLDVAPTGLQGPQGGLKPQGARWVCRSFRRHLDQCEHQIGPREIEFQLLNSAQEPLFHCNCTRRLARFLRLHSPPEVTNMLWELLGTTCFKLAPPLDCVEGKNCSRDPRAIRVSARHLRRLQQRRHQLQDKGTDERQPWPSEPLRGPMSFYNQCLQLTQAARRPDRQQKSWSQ
# Neddyl block = inhibitors of cullin neddylation, primary screen, biochemical, TR-FRET, uHTS, NAE and Ubc12 | inhibition, % at 25 µM | 0.58% of 360,000 active; in the data active means inhibition above about 36%
# ARNT-TACC3 inh = disruptors of ARNT/TACC3 protein interaction, primary screen, biochemical, AlphaScreen, single concentration. Transforming acidic coiled-coil-containing protein 3 (Homo sapiens), Q9Y6A5. AlphaScreen His-ARNT PAS-B/GST-TACC3 binding, luminescence; TACC3 fragment carries E629A point mutation. inhibition, % at 9.99 µM. 0.66% of 390,000 active;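 active means mean inhibition of replicates at least 50% and at least half of replicates each reaching 50%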
# hGIII sPLA2 conf = human group III sPLA2 inhibitors, confirmation, biochemical, QFRET, triplicate; shares compounds with HGIII-sPLA2 inh; 34% of 2,000 active; inhibition, % at 12.2 µM; AID 743280, 2014; recombinant hGIII-sPLA2, BODIPY PC-A2 QFRET fluorescence;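 active means mean inhibition across triplicates above the hit cutoff set in the earlier primary screen, cut at about 19% in these data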
# 535nm interf = 535nm fluorescence optical interference, confirmation, artefact control for HGIII-sPLA2 inhibitor project, biochemical, QFRET | 8.5% of 2,000 active | shares compounds with HGIII-sPLA2 inh | inhibition, % at 12.2 µM | AID 743282, 2014 | BODIPY FL product fluorescence interference;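 active means average inhibition above the solvent-only control mean plus 3 SD, cut at about 6% in these data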
# BODIPY interf DR = 535nm fluorescence optical interference, dose response, artefact control for HGIII-sPLA2 inhibitor project, biochemical, QFRET; AID 743455, 2014; BODIPY FL product fluorescence interference, cell-free; 240 tested, under 10 active; shares compounds with HGIII-sPLA2 inh; IC50, µM;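 active means IC50 at or below 10 µM; inactive means IC50 above 10 µM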
# Numbers stand for hits; n = inactive; x = no result shown; ! = not confirmed by another sample.
SMILES,DAGLB inhibitor,NadD inh,HGIII-sPLA2 inh,Neddyl block,ARNT-TACC3 inh,hGIII sPLA2 conf,535nm interf,others
O=C(CCN1CCCCC1)N[C@@H]1CC[C@H](CCn2cc(-c3ccc(F)cc3)nn2)O[C@H]1CO,x,x,x,x,n,x,x,
O=C(NCC[C@@H]1CC[C@H](NC(=O)c2ccc3c(c2)OCO3)[C@H](CO)O1)Nc1cc(F)ccc1F,x,x,x,x,n,x,x,
C[C@H]1CN([C@@H](C)CO)C(=O)c2cc(NC(=O)Cn3cnnn3)ccc2O[C@H]1CN(C)Cc1ccc(-c2ccccc2)cc1,x,x,x,x,n,x,x,
CC1=NN(c2ccccc2)C(=O)/C1=C/C=C/c1ccc(N(C)C)cc1,n,n,22.9,n,n,43.6,9.7,
Cc1nn(-c2ccccc2)c(C)c1C(=O)OCC(=O)N(C)C1CCS(=O)(=O)C1 (configuration not stated),n,n,20,n,x,n,n,
COc1ccc2[nH]c(O)c(N=NC(=N)N)c2c1,n,n,n,n,n,x,x,
S=c1[nH]nc(-c2ccccn2)n1/N=C/c1cccc2ccccc12,n,n,21,n,56,27,n,
Cc1ccc(C)c(N2CCN(S(=O)(=O)c3c(C)noc3/C=C/N(C)C)CC2)c1,n,n,23,n,n,29,n,BODIPY interf DR=n
c1ccc2cc(Cn3ccc4ccc(-c5ccc6cc[nH]c6c5)cc43)ccc2c1,x,x,23.2,x,x,n,10.3,
COCC(=O)N(C)C[C@@H]1Oc2cc(C#Cc3ccccc3)ccc2S(=O)(=O)N([C@@H](C)CO)C[C@H]1C,x,x,x,x,n,x,x,
Cc1cc(=O)[nH]c(SCC(=O)N2CCCC2)n1,n,n,19.6,n,n,n,n,
COc1ccc(CN2CCN(c3ccccn3)CC2)c(OC)c1C,n,n,19!,n,n,n,n,
Brc1ccc(C=Nc2ccc3c(c2)OCCOCCOCCO3)s1,n,n,24,n,n,n,n,
O=C(N/N=C(\Cc1ncc[nH]1)c1ccccc1)c1ccccc1,x,x,n,x,x,x,x,
CCC(=O)Nc1ccc2c(c1)C(=O)N(C)[C@H]1CC[C@@H](CC(=O)N[C@@H](C)c3ccccc3)O[C@H]1CO2,x,x,x,x,n,x,x,
CC(=O)c1cccc(NC(=O)C2=CN3CCS(=O)(=O)N=C3C=C2)c1,n,n,20.4,n,n,n,n,
COc1ccc(C2C=C(C)Nc3ncnn32)cc1 (configuration not stated),n,n,n,x,n,x,x,
CCn1cc(C2C3=C(CC(C)(C)CC3=O)N(c3ccc(C)cc3)C3=C2C(=O)CC(C)(C)C3)c(C)n1,n,n,20,n,n,n,n,
Nc1ccc2c(c1)C(=O)c1cc([N+](=O)[O-])ccc1-2,n,n,29.0,n,n,n,n,
CCOC(=O)c1cc(C#N)c(SCC(=O)c2cc(C#N)c(SC)nc2C)nc1C,n,n,20,n,n,n,n,
CC(C)n1cc(C(N)=S)c(=O)n(Cc2ccccc2)c1=O,n,n,20.9,n,n,n,n,
O=C1CN(C(=O)c2cc([N+](=O)[O-])ccc2Cl)C(c2ccccc2)c2cc(F)ccc2N1 (configuration not stated),n,n,30.6,n,x,n,n,
CCNc1nc(NCC)nc(OCCOC(=O)Nc2ccccc2)n1,n,n,19,n,n,n,n,
COCCn1c(=NC(=O)c2ccc(S(=O)(=O)N3CCCc4ccccc43)cc2)sc2cc(S(C)(=O)=O)ccc21,n,n,20,n,n,n,n,
CN(C)CCCNC(=O)C[C@H]1CC[C@H](NS(=O)(=O)c2ccccc2)[C@@H](CO)O1,x,x,x,x,n,x,x,
SMILES,DAGLB inhibitor,NadD inh,HGIII-sPLA2 inh,Neddyl block,ARNT-TACC3 inh,hGIII sPLA2 conf,535nm interf,others
CNC(=O)COC(=O)c1cc(-c2ccco2)nc2ccccc12,n,n,n,x,n,x,x,
c1ccc(Oc2ncnc3oc(-c4ccccc4)cc23)cc1,n,n,n,n,n,x,x,
c1ccc2c(c1)CCN(c1ncnc3nc[nH]c13)C2,n,n,n,n,n,x,x,
Cc1cccc(C(=O)Nc2cccc(NC(=O)c3ccccc3)c2)c1,n,n,n,n,n,x,x,
COCC(=O)N(C)C[C@@H]1Oc2cc(-c3ccc(C#N)cc3)ccc2S(=O)(=O)N([C@H](C)CO)C[C@@H]1C,x,x,x,x,n,x,x,
CCc1cnc(Nc2nc(C(N)c3ccccc3Cl)cs2)nc1 (configuration not stated),x,n,26,n,x,n,n,
O=C1c2[nH]nc(-c3ccccc3O)c2C(c2cccc(Cl)c2)N1Cc1ccco1 (configuration not stated),n,n,n,n,x,x,x,
COc1ccc(NC(=O)Nc2cnccn2)cc1,n,n,22.4,n,n,n,n,
C[C@H](CO)N1C[C@H](C)[C@H](CN(C)S(=O)(=O)c2ccccc2)OCCCC[C@H](C)Oc2ccc(NC(=O)Nc3ccc(F)cc3)cc2C1=O,x,x,x,x,n,x,x,
C/C(=N/NC(=O)c1ccco1)c1ccc(NC(=O)c2ccc(F)cc2)cc1,n,n,23.4,n,n,n,n,
O=C(NCc1cccnc1)c1ccccc1[N+](=O)[O-],n,n,25,n,n,n,n,
CNC(=O)CN1C(=O)c2cccc3cccc1c23,n,n,n,n,n,x,x,
C(=NOCCc1ccccc1)c1cccnc1,n,n,20,n,n,n,n,
Cc1ccc(NC(=O)COC(=O)c2cc(Cl)ccc2[N+](=O)[O-])c(C)c1,n,n,20,n,n,n,n,
CSc1ccc(-c2nc3cnccn3c2Nc2ccc3c(c2)OCO3)cc1,n,n,x,x,n,x,x,
COC(=O)C1=C(C)N=C2SC(C#N)=C(N)N2C1c1cc(OC)c(OC)c(OC)c1 (configuration not stated),n,n,n,n,n,x,x,
C[C@@H]1CN([C@H](C)CO)C(=O)c2cc(C#CC3CC3)cnc2O[C@@H]1CN(C)S(C)(=O)=O,x,x,x,x,n,x,x,
COc1ccccc1CNC(=O)C[C@H]1C[C@@H]2c3cc(NC(=O)c4cccnc4)ccc3O[C@@H]2[C@H](CO)O1,x,x,x,x,n,x,x,
Cc1cc(C)n2nc(CC#N)c(C#N)c2n1,n,n,n,n,n,x,x,
c1ccc2[nH]c(SCc3cn4cccnc4n3)nc2c1,n,n,23,n,n,n,n,

# Screening data from PubChem BioAssay.
